Unmarked numbers belong to inactive results. How the calls were made is not given here.

One may read the inhibition as the change of the read-out against control, counted positive when it falls.

The target in this test is Pantothenate synthetase (Mycobacterium tuberculosis (strain ATCC 25618 / H37Rv)) (UniProt P9WIL5). In words: Recombinant Mtb pantothenate synthetase (PanC) inhibitors, coupled enzyme, confirmatory (AID 375).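 Further: 0% = full reaction with vehicle and 100% = no enzyme background.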 To be noted: coupled enzyme assay; at 10 µM, hits give high values.
Pantothenate synthetase (Mycobacterium tuberculosis (strain ATCC 25618 / H37Rv)), sequence (P9WIL5 whole entry, looked up): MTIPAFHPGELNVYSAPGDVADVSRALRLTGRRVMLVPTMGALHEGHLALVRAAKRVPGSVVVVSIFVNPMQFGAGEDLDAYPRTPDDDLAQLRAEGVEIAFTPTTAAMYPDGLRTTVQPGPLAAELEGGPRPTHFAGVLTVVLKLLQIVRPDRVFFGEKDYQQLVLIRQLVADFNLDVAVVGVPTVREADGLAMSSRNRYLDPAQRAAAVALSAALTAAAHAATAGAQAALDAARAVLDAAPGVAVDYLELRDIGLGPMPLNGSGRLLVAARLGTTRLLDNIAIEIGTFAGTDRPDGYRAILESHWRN
`CC1CCN(S(=O)(=O)c2ccc(S(=O)(=O)NCC(=O)C(C)(C)C)cc2)CC1`: the inhibition was 2%. As for `CCOC(=O)N1CCN(C(=O)CN2C(=O)COc3ccc(C)cc32)CC1`, the inhibition is 6%. As for `O=C(CN1CCC(n2nnc3ccccc32)CC1)Nc1ccc2c(c1)CCC2`, the inhibition is 0%. On to `COC(=O)C(NC(C)=O)(Nc1ccccn1)C(F)(F)F` (stereo not given), for which the inhibition was 1%. In the case of `Cc1ccccc1C(=O)NC1CCN(Cc2nnnn2CCc2ccccc2)CC1`, the inhibition is 14%. To `Cc1cc(C)n(CCCNC(=O)c2ccc(S(=O)(=O)NCc3ccco3)cc2)n1` belongs 3%; to `O=C(CSc1nc2ccc(Cl)cc2[nH]1)NCc1ccco1`, 0%. To `CCc1cc2c(=O)c(-c3cscn3)coc2cc1O` belongs 0%; to `COc1oc(-c2ccccc2)nc1C(F)(F)F`, 0%; to `Cc1ccc(-c2nc(-c3cccnc3)no2)c(C)c1`, 5%.

Take `Cc1nc2ccccc2n1CCC(=O)Nc1cccc(F)c1`: the inhibition was 4%. To `CCCn1c2c(c(O)c(C(=O)Nc3ccc(C)cn3)c1=O)CCCC2` belongs 4%; to `CCCN(CCC)S(=O)(=O)c1ccc(NS(C)(=O)=O)cc1`, 0%; to `Cc1ccc(C(=O)N2CCCC(c3nc4c(nnn4Cc4ccccc4)c(=O)[nH]3)C2)cc1` (stereo not given), 1%. To `CCc1nnc(NC(=O)c2cccc(C(=O)Nc3nnc(CC)s3)n2)s1` belongs 0%; to `COc1ccc(OCC(O)Cn2c(Br)nc3c2c(=O)[nH]c(=O)n3C)cc1` (stereo not given), 11%. To `O=C(NC1CCCC1)C(c1ccco1)N(Cc1ccccc1)C(=O)c1csnn1` (stereo not given) belongs 0%. In the case of `CC(C)(C)C1CCc2[nH]nc(C(=O)O)c2C1` (stereo not given), the inhibition is 5%. To `CCOC(=O)c1sc(=NC(=O)c2ccc(OC)c(OC)c2)n(C)c1C` belongs 2%; to `COc1ccccc1NC(=O)CSc1nnnn1-c1ccc2c(c1)OCO2`, 0%. To `CCc1cccc(NC(=O)CCc2nc(-c3cccs3)no2)c1` belongs 0%; to `COc1ccc2c3c(c(=O)oc2c1OCC(N)=O)CCCC3`, 2%; to `CC1=C(C(=O)Nc2ccccc2)C(c2cccs2)C(C#N)=C(SCC#N)N1` (stereo not given), 5%. On to `CCCCC(=O)NCCc1cc2ccc(OC)cc2[nH]c1=O`, for which the inhibition is 0%. Take `CCOC(=O)c1c(C)[nH]c(C(=O)COC(=O)C2CC2C)c1C` (stereo not given): the inhibition is 0%. To `COc1ccc(-n2cnnc2SCCC#N)cc1` belongs 0%; to `Cc1nnc2ccc(N3CCN(c4cccc(C(F)(F)F)c4)CC3)nn12`, 0%; to `O=C(c1ccco1)N1CCN(c2ccc(Cl)cc2)CC1`, 5%.

Consider `CCCn1nnc(NCc2ccc(OCc3cccs3)c(OC)c2)n1`, for which the inhibition was 0%. Turning to `O=c1c(-c2ccc(F)cc2)coc2c3c(ccc12)OCCO3`, the inhibition was 11%. To `CC(OC(=O)c1ccco1)C(=O)NCc1cccs1` (stereo not given) belongs 0%; to `COc1ccc(C(=O)N2CCN(c3nc4cc(C)ccc4cc3C#N)CC2)c(OC)c1`, 0%. In the case of `Cn1c(SCCN2CCCCC2)nnc1-c1ccccc1Br`, the inhibition was 0%. To `COc1ccccc1C1/C(=C(/O)c2ccccc2)C(=O)C(=O)N1CC(C)C` (stereo not given) belongs 0%; to `S=C(c1ccc(-c2cc(Cl)ccc2Cl)o1)N1CCOCC1`, 0%; to `O=C(CCOc1ccccc1)NCc1ccccc1`, 0%. As for `COc1ccc(OC)c(Nc2ncnc3c2cnn3-c2ccccc2)c1`, the inhibition is 0%.

Take `Cc1ccc(Nc2nc(CSc3nnnn3C)cs2)cc1`: the inhibition was 0%. In the case of `CC(=O)N1CCc2cc(Br)cc(S(=O)(=O)NCCCN3CCCC(C)C3)c21` (stereo not given), the inhibition was 2%. To `Cc1ccc(-c2nnc3c4ccccc4c(C)nn23)cc1NC(=O)c1ccco1` belongs 0%.

For the origin of these results see PubChem BioAssay.
